HP1b binding inh: inhibitors of HP1-beta chromodomain binding to methylated histone tails; 390,000 tested, 0.56% active; AID 540317; AlphaScreen HP1-beta / biotin-H3K9me3 peptide binding; Potency, µM (top dose mostly 114 µM), without a hit: top-dose activity change, negative = inhibition, usual class: inhibitors; P83916; further: nearly all actives have a fitted effect of over 70% in size
Target sequence (P83916 whole entry, looked up): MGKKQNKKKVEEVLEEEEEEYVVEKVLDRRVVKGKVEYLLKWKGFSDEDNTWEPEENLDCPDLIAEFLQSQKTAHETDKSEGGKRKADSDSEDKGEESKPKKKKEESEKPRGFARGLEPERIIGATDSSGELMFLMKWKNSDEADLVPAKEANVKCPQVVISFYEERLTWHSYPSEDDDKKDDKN
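AlphaScreen: HP1-beta (50 nM) preformed 30 min with biotin-H3(1-18)K9me3 peptide (50 nM) in PBS pH 7.4, 0.01% Tween-20. Compound added for 30 min at RT, then streptavidin donor/nickel chelate acceptor beads (10 ug/mL) for 30 min.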
Sfp PPTase inh: blocks B. subtilis Sfp PPTase activity. 310,000 tested, 3.5% active. Q9F4F7. Potency, µM, for inactives: largest response in the series, negative = inhibition, hits mostly inhibitors. Biochemical Sfp PPTase activity, qHTS;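 further: the enzyme is Sfp with the accession as filed and its product quenches rhodamine fluorescence; 0% = enzyme reaction without inhibitor and -100% = no enzyme wells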
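Buffer: 50 mM Hepes-Na pH 7.6, 10 mM MgCl2, 0.01% Nonidet P-40, 0.01% BSA. Enzyme 15 nM, pre-exposed to compound 15 min; substrates then added and fluorescence change tracked over 30 min.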
G9a inh: blocks human histone lysine methyltransferase G9a; Q96KQ7; G9a H3K9 monomethylation, AlphaScreen, 2 h; Potency, µM (titrated, usually from 102 µM), for the others: at the highest dose activity, negative = inhibition, most hits filed as inhibitors; 350,000 tested, 8.8% active; AID 504332; further: on the % scale 0 is the no-effect control and ±100 the full control effect; nearly all actives have a fitted effect of over 75% in size
Target sequence (Q96KQ7 913-1193 limits assumed): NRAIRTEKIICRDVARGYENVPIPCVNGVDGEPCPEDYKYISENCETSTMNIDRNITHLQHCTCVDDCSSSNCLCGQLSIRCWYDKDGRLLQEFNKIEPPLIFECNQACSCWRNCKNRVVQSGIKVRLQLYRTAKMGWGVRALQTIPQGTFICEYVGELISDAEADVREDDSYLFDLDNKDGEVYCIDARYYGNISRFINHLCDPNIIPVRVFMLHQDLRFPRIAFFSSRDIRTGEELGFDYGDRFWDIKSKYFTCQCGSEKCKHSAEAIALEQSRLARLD
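Readings reflect AlphaScreen signal from monomethyl-H3K9 antibody detection. HMT at 20 nM; substrate b-H3K9 500 nM; cofactor SAM 20 uM; 2 h RT reaction; compounds tested as titrations in qHTS with 15 min preincubation.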
JMJD2A Tudor inh: JMJD2A Tudor domain (human) inhibition | O75164 | AlphaScreen JMJD2A-Tudor / H3K4me3 peptide binding | Potency, µM (doses to about 114 µM), for the others: at the highest dose activity change, negative = inhibition, most hits filed as inhibitors | 390,000 tested, 4.4% active; further: on the % scale 0 is the no-effect control and ±100 the full control effect; nearly all actives have a fitted effect of over 50% in size
BAZ2B inh: inhibitors of human BAZ2B bromodomain. Q9UIF8. AlphaScreen BAZ2B-H3K14Ac peptide displacement. Potency, µM (top dose mostly 114 µM), inactives show at the highest dose activity change, negative = inhibition, most hits filed as inhibitors. 360,000 tested, 4.4% active; further: on the % scale 0 is the no-effect control and ±100 the full control effect; nearly all actives have a fitted effect of over 60% in size
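BAZ2B (50 nM) with biotin-H3(5-23)K14Ac peptide (50 nM) in PBS pH 7.4, 0.01% Tween-20, preformed 30 min, then compound 30 min at room temperature; top concentration 110uM. AlphaScreen streptavidin donor/nickel chelate acceptor beads (10 ug/mL final), 20 min dark, signal read.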
* marks the source's active call; other numbers are inactive results; ? = inconclusive; nt = no result shown; [ ] = remark or other dose. An excerpt weighted towards active compounds, which were near 12% of everything screened. The call rests on the fitted dose curve; in most records, active means well fitted curve in the direction sought with a large enough effect; inconclusive means small, poorly fitted or top-dose-only effect, or another doubt; inactive means no such curve, though single readings can be large; an effect the other way counts as inactive or inconclusive. Potency means the concentration at half of the fitted maximal effect.

SMILES	HP1b binding inh	Sfp PPTase inh	G9a inh	JMJD2A Tudor inh	BAZ2B inh
COc1ccc(N2C(=O)C3C(C2=O)C(C(=O)c2ccc(Cl)cc2)N2CCCC32)cc1 (stereo not given)	?	28.2µM*	?	?	?
CC(C)[C@@H](CC(=O)N[C@@H]1CCNC[C@H]1C(=O)N[C@H](CC(=O)N[C@@H](CCC(=O)O)CC(=O)O)Cc1ccccc1)NC(=O)C[C@H](CO)NC(=O)[C@@H]1CCCC[C@H]1N	nt	-20.8%	nt	nt	nt
CCNc1oc(COc2cccc(C)c2)nc1C#N	8.9%	5.8%	-5.4%	-19.9%	-10.9%
COc1cc(NC(=O)c2ccc(C)c(Cl)c2)ccc1NC(=O)c1cc2ccccc2o1	-1.1%	nt	6.6%[59 µM]	14.2%	?
CN(C(=O)c1cccc(NC(=O)Cc2ccc(NC(=O)C3CCCN(C(=O)c4ccccc4)C3)cc2)c1)C1CCCC1 (stereo not given)	20.9%	nt	nt	-23.9%	nt
Cc1ccc2c(c1C)OC(=O)CC2(C)C	4.9%	-7.9%	11.6%[59 µM]	-16.8%	4.7%
COc1ccccc1CN1CCN(C(=O)c2ccncc2)CC1	?	?	?	7.94µM*	25.1µM*
S=C(c1ccc(-c2ccc(Br)cc2)o1)N1CCCCC1	-13.3%	13.3%	79.4µM*	?	-5.3%
COC(=O)c1ccccc1Nc1ccnc(Cl)n1	35.1%	nt	nt	7.6%	nt
Cc1ccc(CNC(=O)[C@]2(C(F)(F)F)C[C@H](CCc3ccccc3)CCCO2)o1	17.6%	?	nt	-30.3%	nt
CCc1ccc2[nH]c(=O)c(CN(Cc3ccco3)Cc3nnnn3Cc3ccco3)cc2c1	-8.1%[57 µM]	nt	nt	-28.5%[57.1 µM]	nt
Cc1ccc(-n2ncc3c(NCc4cccnc4)ncnc32)c(C)c1	5.8%	-3.0%	-6.4%	-13.5%	-34.3%
CC1=C(C(=O)Nc2ccccc2)C(c2ccncc2)n2nc(SCc3ccccc3F)nc2N1 (stereo not given)	18.4%	nt	-6.5%[59 µM]	-9.6%	-9.0%
Cc1nc2ccccc2c(=O)n1/N=C/c1ccccc1O	36.4%	-5.8%	nt	-12.0%	-6.7%
COc1cc(/C=N/Nc2nncn2N)ccc1OCc1c(C)no[n+]1[O-]	55.7%	70.8µM*	nt	-1.8%	-3.5%
COCCNC(=O)C1CCC(Cn2c(=S)[nH]c3ccccc3c2=O)CC1 (stereo not given)	47.3%	12.8%	?	79.4µM*	-2.8%
Cc1ccsc1CN(Cc1ccco1)c1cnc(S(C)(=O)=O)nc1C(=O)Nc1ccc(Cl)cc1	31.7%	nt	-9.9%[59 µM]	-19.5%	?
O=CN1CCc2scc[n+]2-c2ccccc21	27.2%	31.6µM*	?	-25.2%	-6.0%
CCCn1nc(C(=O)Nc2ccc3nc(N4CCOCC4)sc3c2)ccc1=O	11.2%	nt	50.1µM*	-13.8%	-7.2%
Cc1cc(C)cc(S(=O)(=O)Nc2cccc(-c3ccc(N4CCOCC4)nn3)c2)c1	12.1%[57 µM]	nt	3.0%[59 µM]	-30.0%	-4.7%
Cc1ccc(S(=O)(=O)N2CCCC2C(=O)Nc2ccc(Br)cc2)cc1 (stereo not given)	63.8%	nt	16.9%[59 µM]	0.0%	6.9%
Nc1ccccc1N=Nc1ccccc1N	?	-1.6%	14.1µM*	2.82µM*	3.16µM*
Cc1c(O)ccc(C(=O)CN2CCN(c3ccccc3)CC2)c1O	86.7%	10.4%	44.7µM*	2.3%	?
COc1ccc(N2CCN(c3cc(C)c4ccc(O)cc4n3)CC2)cc1	15.8%	11.0%	?	?	44.7µM*
CCn1nc([N+](=O)[O-])c(C(C#N)c2nc3cc(C(F)(F)F)ccc3s2)c(Cl)c1=O (stereo not given)	22.4µM*	-18.0%	11.2µM*	28.2µM*	11.2µM*
SMILES	HP1b binding inh	Sfp PPTase inh	G9a inh	JMJD2A Tudor inh	BAZ2B inh
CC(=O)Nc1ccc(NC(=O)CSc2ccc(C(F)(F)F)cc2[N+](=O)[O-])cc1	8.9%	-2.0%	44.7µM*	-8.8%	-10.1%
C=C(C)COc1ccc2c(C)c(CCC(=O)N3C[C@H]4C[C@@H](C3)c3cccc(=O)n3C4)c(=O)oc2c1	34.2%	7.1%	nt	-13.6%	-5.1%
O=[N+]([O-])c1ccc(C2=NCCO2)cc1	41.2%	9.9%	-7.0%	-5.6%	-13.6%
O=C(O)C1CCCCN1S(=O)(=O)c1ccccc1 (stereo not given)	29.7%	7.4%	7.8%[59 µM]	-11.4%	9.4%
CN(C)CCN(Cc1ccco1)C(=O)c1oc2ccccc2c1NC(=O)COc1ccccc1	?	0.0%	44.7µM*	28.2µM*	?
COc1ccccc1CNCc1cc(Br)ccc1OC	-33.1%	63.1µM*	8.91µM*	?	56.2µM*
CC(=O)OCC[n+]1c(C)n(-c2ccccc2)c2ccc(Cl)cc21	20.8%	3.6%	50.1µM*	?	0.6%
COC(=O)c1c(-c2cccs2)csc1NC(=O)c1cc(OC)cc(OC)c1	0.5%	nt	2.82µM*	-5.0%	-35.1%
COc1ccc(-c2c(-c3cc(OC)cc(OC)c3)n(C)c3ccc(-c4ccc(N(C)C)nc4)cc23)cc1	-7.8%	nt	-0.4%[0.501 µM]	?	?
CC(=O)Nc1ccc(NC(=O)c2c(C)noc2C)cc1	48.1%	1.6%	nt	-11.9%	-5.4%
O=C(NNc1cccc(Cl)n1)c1ccccc1CC[N+](=O)[O-]	-14.3%	20.7%	-0.7%	22.4µM*	2.1%
CC1=CCC2C(=O)N(c3nc4ccccc4n3C)C(=O)C2C1 (stereo not given)	-0.1%	16.0%	-4.6%[59 µM]	56.2µM*	?
NC(=O)C1CC(=O)N(c2ccc(OCc3ccc(Cl)cc3)cc2)C1 (stereo not given)	12.8%	-6.6%	22.5%	?	0.8%
CN(C)c1ccc(NC(=O)CN2CCC(N3CCCCC3)CC2)cc1	?	89.1µM*	2.24µM*	?	44.7µM*
COc1ccc(/C=C2/CCCC(C(=O)C(F)(F)F)=C2O)cc1OC	38.7%	?	nt	-15.7%	-13.9%
COc1ccc(N2CC(C(=O)N3CCN(c4ccccc4OC)CC3)CC2=O)cc1 (stereo not given)	29.6%	13.5%	4.6%	-9.3%	-11.7%
CCc1nc(N=C(N)N)nc2ccccc12	nt	14.9%	-3.1%	nt	-1.1%
Cc1cc(C2=CC(C)(c3cc(C)oc3C)Nc3nc(C(F)(F)F)nn32)c(C)o1 (stereo not given)	nt	12.6µM*	?	nt	56.2µM*
COc1cccc(C2=Nn3c(nnc3-c3cccc(OC)c3OC)SC2)c1	nt	-4.9%	nt	-29.0%	nt
CN(C)C(=O)c1ccc(-c2cc(Nc3ccccc3)ncn2)cc1	nt	9.2%	-2.8%[0.501 µM]	nt	nt
O=c1c(-c2ccc(Cl)cc2)nc2cnc(N3CCNCC3)nc2n1CCc1ccccc1	nt	44.7µM*	-3.2%[0.501 µM]	nt	nt
Cn1nnnc1SCCCNCc1cccc(OCc2ccc(F)cc2)c1	21.3%	nt	-30.4%[59 µM]	-10.9%	-18.7%
O=C(CCCCn1c(=O)c2ccccc2n(Cc2ccc(Cl)cc2)c1=O)NCc1ccccc1Cl	27.9%	nt	-4.1%[59 µM]	-4.8%	-0.7%
Cn1c(=O)c(NC2CCCCC2)c2c3c(cccc31)C(=O)c1ccccc1-2	60.8%	-24.7%	nt	13.2%	16.8%
O=C(COC(=O)c1cc(-c2ccc(Cl)s2)nc2ccccc12)NCc1ccco1	28.0%	12.6µM*	?	-4.5%	-3.8%

Screening results deposited in PubChem by National Center for Advancing Translational Sciences (NCATS).
